# Measured values reported in PubChem BioAssay AID624296 (National Center for Advancing Translational Sciences (NCATS), 2012).
# Screen size: about 350,000 compounds; about 9,900 (2.8%) were called active. Inconclusive results (about 15%) are left out. The sample holds actives, similar compounds and a random draw of the others, so the mix is not that of the screen. A number with no mark means an inactive call. Calls follow the shape of the dose curve; as a rule, active = well fitted activation curve with a large enough effect; inconclusive = small, poorly fitted or top-dose-only effect; inactive = no such curve, though single readings can be large or run the other way.
# Assay: A quantitative high throughput screen for small molecules that induce DNA re-replication in MCF 10a normal breast cells. Also: nearly all actives have a fitted effect of over 50% in size. As to activity, positive = re-replication: % of control where 0% means no effect.
# Settings: MCF 10A DNA re-replication, Hoechst nuclear intensity, 48 h; series mostly up to 46.1 µM; activity, positive = re-replication: at the top concentration
# Potency is read from the fitted curve at half-maximal effect.
Structure (SMILES),Potency,"activity, positive = re-replication [%]"
COc1ccc(NC(=O)COC(=O)c2n[nH]c3ccccc23)c(OC)c1,,0.862
COc1ccccc1-c1nc(C#N)c(N2CCC(C(N)=O)CC2)o1,,1.76
CC(=O)Nc1ccc(C(=O)Nc2cc(S(=O)(=O)N3CCOCC3)ccc2N2CCOCC2)cc1,,-7.14
COc1ccc(C(=O)NCC2CCCCC2)cc1S(=O)(=O)N1CCCC1,,-4.77
CC(=O)c1ccc(S(=O)(=O)NCCC(=O)N2CCN(c3ccccn3)CC2)cc1,,-6.67
Cc1ccc(N=C2NC(=O)/C(=C/C=C/c3ccco3)S2)cc1C,7.31 µM (active),
O=C(NNC(=O)c1ccc(-n2cncn2)c([N+](=O)[O-])c1)c1ccccc1,,-2.5
O=C(CNC(=O)c1cc(S(=O)(=O)N2CCOCC2)ccc1N1CCCC1)Nc1ccc(F)c(F)c1,,16
COc1cc2[nH]c(O)c(C=O)c2cc1OC,,5.23
Cc1csc(=O)n1CCC(=O)OCC(=O)NNC(=O)c1ccc(Br)cc1,,-8.04
CC(C)c1nccn1S(=O)(=O)c1cc([N+](=O)[O-])ccc1Cl,,-7.05
COC(=O)Cc1csc(Nc2c(C)n(C)n(-c3ccccc3)c2=O)n1,,1.03
C=CCNC(=O)c1csc(-c2ccccc2)n1,,-2.88
CCN(C[C@H]1N[C@@](CC)(C(=O)OC)[C@H]2C(=O)N(C)C(=O)[C@@H]12)C(=O)Nc1ccc(F)cc1,,2.36
CCCN(CC1CC1)C(=O)COC(=O)c1ccc(C)cc1O,,5.42
COc1cc(/C=N/NC(=O)Nc2ccccc2)ccc1OCCOc1ccccc1C,1.16 µM (active),
CCOC(=O)c1c(NC(=O)c2ccc(S(=O)(=O)N(C)CC3CCCO3)cc2)sc2c1CC(C)(C)NC2(C)C (configuration not stated),,-0.748
Cc1ccc(C)c(NC(=O)C(c2ccccc2)N2CCN(CC(=O)NC3CC3)CC2)c1 (configuration not stated),,-1.84
CC(C)(C)OC(=O)Nc1ccc([C@@H](NC(=O)OC(C)(C)C)C(=O)OC(C)(C)C)cc1,,-5.63
O=C(COC(=O)/C=C/c1cccc(Cl)c1)NCc1cccs1,,6.71
O=S(=O)(c1ccc(SCc2ccccc2)nc1)N1CCCCCC1,,2.52
O=C(CN1C(=O)NC2(CCOc3ccccc32)C1=O)Nc1cccc([N+](=O)[O-])c1 (configuration not stated),,-0.599
COc1ccc(CNC(=O)Cc2ccc(-c3ccccc3)cc2)cc1OC,11.6 µM (active),
Cc1ccc(-c2cc(=O)c3ccc(F)cc3[nH]2)cc1,,17.8
CC1(C)N=C(N)NC(Nc2ccc(Cl)cc2)=N1,,11

Structure (SMILES),Potency,"activity, positive = re-replication [%]"
CCCN(CC(=O)Nc1ccccc1C)C(=O)c1ccc2[nH]c3c(c2c1)CC(C)CC3 (configuration not stated),1.3 µM (active),
CC(=O)N1CCc2c(sc(NC(=O)CCS(=O)(=O)c3ccc(C)cc3)c2C(N)=O)C1,3.26 µM (active),
N#Cc1c(-c2ccccc2)c(-c2ccccc2)n[nH]c1=O,2.59 µM (active),
CS(=O)(=O)c1ccc(C(=O)NNC(=O)c2cccs2)cc1,,-4.4
O=C(CN1CCc2ccccc2C1)Nc1cccc(S(=O)(=O)N2CCOCC2)c1,,0.481
CCCOC(=O)c1[nH]c2c(c1C)C(=O)CC(c1cccs1)C2 (configuration not stated),0.206 µM (active),
Cc1noc(C)c1C(=O)N1CCOCC1,,1.06
Cc1cccc(NC(=O)CN2CCN(C(=O)C3CCN(C(=O)/C=C/c4ccccc4)CC3)CC2)c1C,,2.04
CCN1CCN(C(=O)c2ccccc2N(C)S(=O)(=O)c2ccc(C)cc2)CC1,,-2
Cc1ccccc1-c1cc(C(=O)NCc2cccs2)n(CC2CC(c3cccnc3)=NO2)n1 (configuration not stated),,-25.3
Cc1ccc(S(=O)(=O)N2CCN(c3ncnc4ccccc34)CC2)cc1,,5.96
O=C(OCc1ccccc1)c1ccc(O)cc1,,0.461
COc1ccccc1NC(=O)/C=C/C(=O)O,,36.3
Cc1nn(-c2ccccc2)c(C)c1/C=C/C(=O)OC(C)C(N)=O (configuration not stated),,1.07
CN(CCc1ccccc1)C(=O)c1cccc(NC(=O)Cc2cccc(NC(=O)C3CCCN(C(=O)CCc4ccccc4)C3)c2)c1 (configuration not stated),,3.16
Cc1cc(C)n2nc(C(=O)Nc3cccc(S(=O)(=O)N4CCOCC4)c3)nc2n1,,-16.6
COc1cc(NC(=O)c2cncc(-c3ccc(C#N)cc3)c2)cc(C(=O)Nc2cccc(C(F)(F)F)c2)c1,13 µM (active),
COc1ccc(N(Cc2cc3cc(OC)ccc3[nH]c2=O)S(C)(=O)=O)cc1,,2.63
CCOC(=O)C1=C(C)NC(=O)NC1c1ccccc1 (configuration not stated),,-2.24
O=C1CC(c2ccccc2)C(c2ccccc2)=NN1 (configuration not stated),,-1.02
CCC1(C)Cc2c(sc3[nH]c(=S)n(Cc4ccccc4)c(=O)c23)CO1 (configuration not stated),13 µM (active),
CCOc1ccc(-n2c(SCC(=O)OC)nc3sc4c(c3c2=O)CCN(C)C4)cc1,,-8.57
S=C(Nc1cccc(Cl)c1)Nc1ccc2cn[nH]c2c1,,-1.25
O=C(OCC(=O)N1CCN(c2ccccc2)CC1)c1ccc([N+](=O)[O-])s1,,-0.635
O=C(Nc1ccn(CCCNCc2ccc3[nH]ccc3c2)c(=O)n1)OCc1ccccc1,,-1.3

Structure (SMILES),Potency,"activity, positive = re-replication [%]"
O=C(NC1CCCCCC1)c1cccnc1Sc1ccc(Cl)cc1,18.4 µM (active),
C#CCOCCOCCOCCNc1nc(N2CCOCC2)nc(N2CCN(C(=O)[C@H](Cc3ccc(O)cc3)n3cc(CCO)nn3)CC2)n1,,9.82
COC[C@@H]1NS(=O)(=O)c2ccc(Br)cc2O[C@H]1c1ccccc1,,-6.09
CC(C)(C)OC(=O)NCCCCCNC(=O)c1nc[nH]c1C(=O)NCc1ccccc1,,19.9
N#Cc1c2c(c(-c3ccccc3)[nH]c1=O)CCCC2,,-3.44
CCSc1nc2sc3c(c2c(=O)n1-c1ccc(C)cc1)CCN(C)C3,18.4 µM (active),
C=CCSc1nc2ccccc2[nH]1,,10.6
CN(C(=O)c1cccc(NC(=O)C2CCN(C(=O)OC(C)(C)C)CC2)c1)C1CCC1,,0.942
CC(=O)Nc1cccc(C(=O)Nc2nc(C)cs2)c1,,-2.89
CC(C)Cn1cnc2c(SCc3ccc(Cl)cc3)nc(N)nc21,,22.9
Cc1onc(-c2ccccc2Cl)c1C(=O)OCc1nnc(-c2ccccc2)o1,,3.73
Cc1ccc(NC(=O)C2CC(=O)N(c3ccc4c(c3)OCCO4)C2)cc1S(=O)(=O)N1CCCCCC1 (configuration not stated),,19.6
COc1ccc(S(=O)(=O)Nc2ccc3oc(C)c(C(C)=O)c3c2)cc1,5.17 µM (active),
COc1ccccc1-c1sc2ccccc2c1C#CC1(O)CCCCC1,18.4 µM (active),
O=C(CCl)NNc1nc(-c2ccccc2)c2cc(Cl)ccc2n1,,13.2
COc1cc2c(cc1OC)CN(C(=O)c1cc(=O)c3ccccc3o1)CC2,10.3 µM (active),
COc1ccc(C(C[N+](=O)[O-])n2nc(C)cc2C)cc1 (configuration not stated),13 µM (active),
O=C(NNC(=O)C1CCCC1)c1ccc(F)cc1,,-0.515
CCC(CO)Oc1cc(NC(=O)c2cccc(F)c2)c2ncn(C(C)C)c2c1 (configuration not stated),,-20.7
COc1ccc(CC(=O)NCC(=O)N/N=C/c2cc(Br)ccc2OC)cc1,,11
Cc1ccc(Cc2nc(-c3cccc(C)c3)no2)cc1,,5.26
COc1ccccc1N1CCN(C(=O)C2Cc3ccccc3CN2C(=O)c2ccco2)CC1 (configuration not stated),,29.1
COc1cccc(CNC(=O)Cc2csc(Nc3nc(=S)[nH]c4ccccc34)n2)c1,,21.3
Cc1ccccc1NC(=O)CNc1ccccc1N1CCCCC1,,27
O=C(c1ccc(Oc2ccc(Cl)cc2)c([N+](=O)[O-])c1)N1CCCC1,,6.4

Structure (SMILES),Potency,"activity, positive = re-replication [%]"
CCCC(O)(c1ccccc1)C(c1ccccc1)c1ccccn1 (configuration not stated),,-1.11
CCCCn1c(N)c(N(CCC(C)C)C(=O)COC(=O)c2ccc(CC)cc2)c(=O)[nH]c1=O,,14
Cc1ccc(N2C(=O)S/C(=C/c3cn(C)c4ccccc34)C2=O)cc1,,11.6
O=C(CS(=O)(=O)c1cn(Cc2cccc(F)c2)c2ccccc12)N1CCCCC1,,-1.38
Cn1ccc(NC(=O)Nc2ccc(Cl)cc2)n1,,-29.8
Cc1cc(NC(=O)C(C)SCC(=O)Nc2cccc(S(=O)(=O)N3CCCCCC3)c2)no1 (configuration not stated),,-13.4
NC(=O)C1=C[C@@H](c2ccc3c(c2)OCO3)C[C@@H](OCCCCO)O1,,4.84
COC(=O)c1ccc(CSc2nnc(N)s2)o1,,2.09
O=C(COC(=O)CNC(=O)C1CCCCC1)NCc1ccccc1,,-4.63
O=C(CC(O)(C(F)(F)F)C(F)(F)F)Nc1ccc(Cl)c(Cl)c1,5.8 µM (active),
CCCCc1ccc(NC(=O)CN2C(=O)NC(Cc3ccccc3)C2=O)cc1 (configuration not stated),,-5.5
FC(F)(F)c1nnc2ccc(N3CCN(c4ccccc4)CC3)nn12,,-15.9
N/C(=N\OC(=O)c1ccc2c(c1)OCO2)c1ccc(Br)cc1,,0.704
CC(C)(C)OC(=O)C[C@@H]1C/C=C\C[C@@H](CC(=O)N[C@H](CO)Cc2ccccc2)C(=O)NC[C@@H](c2ccccc2)OC1=O,,0.345
CN(CC(=O)O)C(=O)c1ccccc1,,8.42
O=C(NCc1ccc2c(c1)OCO2)c1cc(F)c(F)cc1Cl,,-0.612
C=CC(=O)OCCOCCOCCOCCOC(=O)C=C,5.8 µM (active),
COc1cc(C(=O)OCc2cc(=O)n3ccsc3n2)ccc1OC(C)C,,1.85
O=C(Nc1ccc(N2CCOCC2)cc1)c1cccc(S(=O)(=O)N2CCOCC2)c1,,4.79
O=C(c1snnc1-c1ccccc1)N1CCOCC1,0.651 µM (active),
CCCCN(C(=O)C(CCSC)N1C(=O)c2ccccc2C1=O)c1c(N)n(CCC)c(=O)[nH]c1=O (configuration not stated),,5.35
N#Cc1cccc(NC(=O)COC(=O)c2ccccc2C(=O)c2ccc(Cl)c([N+](=O)[O-])c2)c1,2.91 µM (active),
